Source: PubChem (National Center for Advancing Translational Sciences (NCATS))
Hits are enriched below; roughly 11% of the tested compounds scored in any of these assays.
G9a inh – inhibitors of human histone lysine methyltransferase G9a | G9a H3K9 monomethylation, AlphaScreen, 2 h | actives 8.8% (n = 350,000) | AID 504332 | Potency, µM (series often up to 102 µM), inactives show at the top dose activity, negative = inhibition, usual class: inhibitors | Q96KQ7; note: % is set by controls: 0 for no effect and ±100 for the full control effect; nearly all actives have a fitted effect of over 75% in size
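Using a bead-based AlphaScreen, monomethylated H3K9 product from 2 h room-temperature reactions (G9a 20 nM, peptide 500 nM, SAM 20 uM) was detected with 0.5 ug/mL rabbit anti-H3K9me1 antibody.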
VDR inh – vitamin D3 receptor (human) inhibition; P11473; VDR-SRC2-3 peptide fluorescence polarization, 2 h; Potency, µM, without a hit: max response, negative = inhibition, most hits filed as inhibitors; actives 0.93% (n = 400,000); note: % is set by controls: 0 for no effect and ±100 for the full control effect
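Reagent solutions, kept cold and dark, are dispensed first; compounds are then pinned in at 23 nl, plates briefly spun, and incubated 2 h at ambient temperature. Inhibition of VDR–SRC2-3 peptide binding is read by fluorescence polarization.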
BAZ2B inh – inhibitors of human BAZ2B bromodomain. Q9UIF8. AlphaScreen BAZ2B-H3K14Ac peptide displacement. Potency, µM (top dose mostly 114 µM), for the others: at the highest dose activity change, negative = inhibition, actives largely listed as inhibitors. actives 4.4% (n = 360,000); note: % is set by controls: 0 for no effect and ±100 for the full control effect; nearly all actives have a fitted effect of over 60% in size
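BAZ2B (50 nM) with biotin-H3(5-23)K14Ac peptide (50 nM) in PBS pH 7.4, 0.01% Tween-20, preformed 30 min, then compound 30 min at room temperature; top concentration 110uM. AlphaScreen streptavidin donor/nickel chelate acceptor beads (10 ug/mL final), 20 min dark, signal read.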
HP1b binding inh – HP1-beta chromodomain-methylated histone interaction inhibition; AID 540317; AlphaScreen HP1-beta / biotin-H3K9me3 peptide binding; actives 0.56% (n = 390,000); P83916; Potency, µM (highest dose often 114 µM), for the others: top-dose activity change, negative = inhibition, actives largely listed as inhibitors; note: nearly all actives have a fitted effect of over 70% in size
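Compound inhibition of the preformed complex between 50 nM HP1-beta and 50 nM biotinylated H3K9me3 peptide was read by AlphaScreen. Buffer was PBS pH 7.4 with 0.01% Tween-20. Incubations ran 30 min at room temperature, with 10 ug/mL donor/acceptor beads.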
PLK1 PBD inh – PLK1 (human) polo-box domain binding inhibition. P53350. Plk1 PBD binding of FITC phosphopeptide, fluorescence polarization. Potency, µM, without a hit: max response, negative = inhibition, most hits filed as inhibitors. actives 2.8% (n = 360,000); note: series mostly up to about 57 µM; % is set by controls: 0 for no effect and ±100 for the full control effect; nearly all actives have a fitted effect of over 65% in size
JMJD2A Tudor inh – JMJD2A Tudor domain (human) inhibition. O75164. AlphaScreen JMJD2A-Tudor / H3K4me3 peptide binding. Potency, µM (titrated, usually from 114 µM), for the others: top-dose activity change, negative = inhibition, usual class: inhibitors. actives 4.4% (n = 390,000); note: % is set by controls: 0 for no effect and ±100 for the full control effect; nearly all actives have a fitted effect of over 50% in size
Target sequence (O75164 whole entry, looked up, the tested form may be a part): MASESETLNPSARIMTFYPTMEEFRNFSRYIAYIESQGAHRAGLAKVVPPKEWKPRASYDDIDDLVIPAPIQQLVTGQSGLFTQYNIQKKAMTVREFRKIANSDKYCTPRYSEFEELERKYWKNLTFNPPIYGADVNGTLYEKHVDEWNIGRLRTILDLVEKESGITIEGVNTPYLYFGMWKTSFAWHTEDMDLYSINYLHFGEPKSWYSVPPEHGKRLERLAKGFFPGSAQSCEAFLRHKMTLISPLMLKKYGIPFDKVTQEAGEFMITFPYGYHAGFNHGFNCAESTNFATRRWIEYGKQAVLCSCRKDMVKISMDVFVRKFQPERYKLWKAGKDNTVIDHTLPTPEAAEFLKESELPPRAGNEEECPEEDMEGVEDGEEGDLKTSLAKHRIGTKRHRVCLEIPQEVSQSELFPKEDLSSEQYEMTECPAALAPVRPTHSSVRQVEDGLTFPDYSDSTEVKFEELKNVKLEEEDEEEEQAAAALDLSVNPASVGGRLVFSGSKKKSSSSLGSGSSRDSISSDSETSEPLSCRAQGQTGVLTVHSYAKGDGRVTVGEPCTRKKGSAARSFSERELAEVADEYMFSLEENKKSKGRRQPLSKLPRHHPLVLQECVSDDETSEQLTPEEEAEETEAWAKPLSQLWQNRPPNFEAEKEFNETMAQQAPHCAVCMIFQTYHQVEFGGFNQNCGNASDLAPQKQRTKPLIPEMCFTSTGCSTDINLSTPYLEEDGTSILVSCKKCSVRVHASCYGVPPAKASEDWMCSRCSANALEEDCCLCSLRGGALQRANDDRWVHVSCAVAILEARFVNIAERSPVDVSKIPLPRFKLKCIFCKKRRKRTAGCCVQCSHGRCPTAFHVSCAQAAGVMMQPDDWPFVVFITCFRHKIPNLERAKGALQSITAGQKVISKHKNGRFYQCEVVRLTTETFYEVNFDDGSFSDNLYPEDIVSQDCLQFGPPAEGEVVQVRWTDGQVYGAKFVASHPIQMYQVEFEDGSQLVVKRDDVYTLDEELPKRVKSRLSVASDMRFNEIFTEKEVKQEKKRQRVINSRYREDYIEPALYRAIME
* hit, by the source's call; ? = inconclusive; . = no result shown; [ ] = another dose, or the depositor's remark. Calls come from the whole dose curve; as a rule, active = well fitted curve in the direction sought with a large enough effect; inconclusive = small, poorly fitted or top-dose-only effect, or another doubt; inactive = no such curve, though single readings can be large; an effect the other way counts as inactive or inconclusive. Potency is the fitted concentration of half-maximal effect.

SMILES	G9a inh	VDR inh	BAZ2B inh	HP1b binding inh	PLK1 PBD inh	JMJD2A Tudor inh
O=C(COc1ccc([N+](=O)[O-])cc1)Nc1ccc(N2CCN(C(=O)c3ccco3)CC2)cc1	.	-7.7%	25.1µM*	52.1%	-0.5%	-14.4%
COc1ccc2nc(C)cc(N3CCC(C(N)=O)CC3)c2c1	-10.3%[59 µM]	-8.9%	-33.0%	36.8%	1.3%	-3.8%
CCN(C(=S)NC(=O)CCc1ccccc1)c1ccccc1	8.91µM*	-16.5%	-5.1%	-3.3%	?	?
CC(=O)OCCN(C)c1cc(SC(C)C)c2nonc2c1[N+](=O)[O-]	50.1µM*	?	?	-0.8%	?	?
COc1ccc(CN2CCNC(=O)C2CC(=O)NC2CCCC2)c(OC)c1 (stereo unspecified)	-21.0%	13.9%	-15.8%	15.3%[57 µM]	-6.6%	-5.6%
Cc1cc(C)nc(/N=C(\NC(=O)C(C)(C)C)Nc2ccc(F)cc2)n1	44.7µM*	8.6%	-3.4%	26.9%	-4.6%	3.5%
Cc1ccc(S(=O)(=O)c2nc(-c3ccccc3F)oc2N2CC(C)OC(C)C2)cc1 (stereo unspecified)	39.8µM*	-19.3%	?	11.4%	-5.7%	-30.6%
O=C(/C=C/c1ccc(OC2CSC2)cc1)c1ccccc1	15.6%	?	-2.1%	-9.7%	26.7µM*	?
COc1ccccc1NC(=O)c1c(NC(=O)c2cccs2)sc2c1CCC(C(C)(C)C)C2 (stereo unspecified)	-32.6%[59 µM]	7.0%	4.3%	47.0%	.	-14.5%
C=CCN1C(=O)/C(=C\c2cccc(OC(=O)c3ccco3)c2)SC1=S	79.4µM*	8.6%	-24.9%	-9.8%	1.5%	-27.9%
CCCOc1cccc(C2C(C(=O)c3cccs3)=C(O)C(=O)N2Cc2cccnc2)c1 (stereo unspecified)	?	-11.3%	-10.8%	?	62.8%	-32.4%
CCCCc1ccc(N2C(=O)[C@@H]3C(CC(N)=O)NC4(C(=O)Nc5ccc(F)cc54)[C@@H]3C2=O)cc1 (stereo partly specified)	39.8µM*	-16.1%	0.7%	14.8%	-12.6%	-25.2%
CCCn1cnc2cc(NCc3cccc(OC)c3)ccc21	-4.3%[12.7 µM]	7.7%	?	-23.3%	-9.4%	?
O=C(COc1ccc2oc3c(c2c1)CCCC3)Nc1cccc(Br)c1	?	-2.9%	?	7.4%	.	2.4%
CCOC(=O)Cn1c2[n+](c3ccccc31)CC(O)CS2 (stereo unspecified)	?	-9.3%	?	7.4%	-8.5%	44.7µM*
CCc1ccc(C(C)NC(=O)c2ncn[nH]2)cc1 (stereo unspecified)	-7.6%[59 µM]	5.9%	50.1µM*	56.9%	-18.7%	-18.8%[57.1 µM]
Cc1ccc(-c2onc(C)c2C)cc1S(=O)(=O)N1CCc2ccccc21	19.3%[59 µM]	9.6%	7.4%	97.6%	.	3.6%
Oc1c(Br)cc(Cl)cc1C=Nc1ccc(N2CCOCC2)cc1	?	?	-12.7%	32.9%	-18.6%	-18.9%
O=C(CCc1ccc(S(=O)(=O)NC2CCCCC2)cc1)NCc1ccc(Cl)cc1	24.7%[2.33 µM]	1.9%	8.2%	28.8%	-5.3%	-1.0%
CC(=O)NCCNC(=O)c1ccc2c(=O)n(CCc3ccccc3)c(=O)[nH]c2c1	2.6%[59 µM]	?	1.8%	19.6%	.	-7.2%
CC1(C(=O)NCc2ccccc2)CN(S(C)(=O)=O)CC(=O)N1CCc1ccc(O)cc1 (stereo unspecified)	.	.	.	.	0.6%	.
Cc1ccc(-n2c(C)cc(C3N=C(N)Nc4nc5ccccc5n43)c2C)c(C)c1 (stereo unspecified)	5.2%[12.7 µM]	15.0%	39.8µM*	?	2.0%	39.8µM*
CCC(Sc1ccccn1)C(=O)Nc1cccc([N+](=O)[O-])c1 (stereo unspecified)	.	4.8%	-12.2%	12.7%	21.2µM*	-15.5%
CCCNC(=O)c1ccccc1NC(=O)c1ccccc1SC	25.1µM*	-14.5%	-25.9%	22.6%	-12.2%	-13.7%
OC(CNc1ccccc1)COc1ccc(OCC(O)CNc2ccccc2)cc1 (stereo unspecified)	?	2.7%	50.1µM*	-38.4%	-22.2%	50.1µM*
SMILES	G9a inh	VDR inh	BAZ2B inh	HP1b binding inh	PLK1 PBD inh	JMJD2A Tudor inh
COC(=O)c1ccccc1NC(=O)COC(=O)/C=C/c1ccco1	50.1µM*	3.6%	?	11.5%	-3.3%	-12.8%
COc1cc(/C=C2/C(=N)N3N=C(CC(=O)N4CCOCC4)SC3=NC2=O)ccc1OC(C)c1ccccc1 (stereo unspecified)	-12.0%	-6.4%	-21.0%	9.6%	?	-28.8%
Cc1ccc(S(=O)(=O)CC(O)COc2ccc(C#N)cc2)cc1 (stereo unspecified)	23.4%[59 µM]	10.0%	4.4%	6.0%	-1.7%	-11.0%
O=C(NCc1ccc2c(c1)OCO2)C1Cc2ccccc2CN1C(=O)c1ccco1 (stereo unspecified)	-3.1%	-9.1%	-13.6%	13.9%	1.6%	13.1%
Cc1ccc(NC(=O)COC(=O)c2ccccc2Nc2ccccc2)cc1	-48.6%[59 µM]	7.1%	-37.1%	27.6%	0.5%	-3.7%
CC(=O)N(c1ccccc1C)C1CCCC1	3.7%	-11.7%	4.6%	29.7%	2.6%	-2.6%
NC(=O)C1(N2CCCCC2)CCN(C(=O)Nc2ccc(Cl)c(Cl)c2)CC1	0.1%[59 µM]	5.9%	-4.4%	19.0%	.	-19.4%
COc1cc(C2/C(=C(/O)c3ccc(OCC(C)C)cc3)C(=O)C(=O)N2CCN(C)C)ccc1O (stereo unspecified)	25.1µM*	3.3%	-9.5%	16.7%	-2.4%	-8.0%
COc1cccc(CNC(=O)CCCN2C(=O)CCn3nc(-c4cccn4C)cc32)c1	-28.5%[59 µM]	6.2%	-35.3%	4.7%[57 µM]	.	-28.1%
Cc1ccc2c(c1)NC(=O)C(CC(=O)NCCCN1CCCC1=O)O2 (stereo unspecified)	?	?	?	15.2%	29.9µM*	?
NC(=O)c1c(NC(=O)C2CCCO2)sc2c1CCCCC2 (stereo unspecified)	3.55µM*	?	-29.7%	?	10.6µM*	?
COCCCNC(=O)c1c(NC(=O)c2nc(S(C)(=O)=O)ncc2Cl)sc2c1CCCC2	2.3%[59 µM]	2.8%	2.7%	21.7%	.	-0.7%
CCc1nnc(NC2=NCCC2)s1	?	-2.3%	?	17.1%	-4.1%	70.8µM*
COc1ccccc1C(=O)Nc1cccc(C(=O)OCc2cc(=O)n3nc(C4CC4)sc3n2)c1	16.8%[59 µM]	13.5%	-0.8%	37.4%	.	-4.3%
Cc1cc(/C=C\c2ccc3cc(N(C)C)ccc3[n+]2C)c(C)n1-c1ccccc1	12.6µM*	.	12.6µM*	?	?	50.1µM*
